Here are results for 9 compounds from PubChem BioAssay (NCI).

A short description of assay [1]: NCI Yeast Anticancer Drug Screen. Data for the rad50 strain (AID 155).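 Note: 0% = growth of vehicle-only cultures of the same strain.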 The note with it: S. cerevisiae rad50 strain growth inhibition, stronger effect = higher value. The gist of the method:
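Growth of the mutant yeast was measured after compound exposure and referenced to vehicle-treated cultures.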

Assay [2] in a line: NCI Yeast Anticancer Drug Screen. Data for the mec2-1 strain (AID 157). The note with it: S. cerevisiae mec2-1 strain, stronger effect = higher value. Summed up: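 Readout is yeast growth inhibition, normalised to vehicle-treated controls, in the mec2-1 strain exposed to compound.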
A short description of assay [3]: NCI Yeast Anticancer Drug Screen. Data for the sgs1 mgt1 strain (AID 161).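 Note: 0% = growth of cultures given vehicle only.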 The note with it: S. cerevisiae sgs1 mgt1 strain, stronger effect = higher value. Summed up:
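This yeast growth screen uses a strain with defined DNA-repair lesions; compound-treated growth is compared with vehicle-treated growth.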

Assay [4] can be described thus: NCI Yeast Anticancer Drug Screen. Data for the cln2 rad14 strain (AID 165).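 Note: 0% = growth equal to vehicle treated cultures.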 The note with it: S. cerevisiae cln2 rad14 strain, stronger effect = higher value. The gist of the method: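 Relative to vehicle controls, growth inhibition of compound-treated cln2 rad14 yeast was recorded.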
Assay [5] can be described thus: NCI Yeast Anticancer Drug Screen. Data for the bub3 strain (AID 167). Conditions: S. cerevisiae bub3 mutant strain, stronger effect = higher value. The gist of the method:
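Whole-cell yeast assay. The mutant strain was incubated with compounds, and growth inhibition was determined by comparison with vehicle-treated cells.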

Assay [6] can be described thus: NCI Yeast Anticancer Drug Screen. Data for the mlh1 rad18 strain (AID 175). The note with it: S. cerevisiae mlh1 rad18 strain growth inhibition, stronger effect = higher value. The gist of the method: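 Test agents were incubated with a yeast strain of defined genotype (DNA damage repair defect). Inhibition of growth was derived by comparison with vehicle-exposed cultures.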

The mark [7] stands for this setting: at 5.0 µM (retest, dose inferred, filed as 0.5).
Setting [8] is: at 50.0 µM (retest, dose inferred, filed as 5.0).

The structures appear in SMILES notation. Several values for one entry are separate records, joined by “and”; a condition that tells them apart may be missing. Equal values may be shown once. Compounds without any hit were thinned out: in the full panel of roughly 79,000, 15% have a hit. Some compounds were tested as several samples or in several runs, with calls that do not always agree. Activity calls are given as the source filed them. Cut-off read from the data, not from the text of the source: active = growth inhibition above about 70%; inactive = the rest.

As for `[Se]c1ncnc2nc[nH]c12`, the growth inhibition in assay [1] (setting [7]) is 21% (inactive); in assay [1] (setting [8]) it was 57% (inactive); in assay [1] (at 50.0 µM) it was 57.9% (inactive); in assay [2] (setting [7]), 15% (inactive); in assay [2] (setting [8]) it was 37% (inactive); in assay [2] (at 50.0 µM), 38.7% (inactive). Further, the growth inhibition in assay [3] (setting [7]) is 13% (inactive); in assay [3] (setting [8]), 41% (inactive); in assay [3] (at 50.0 µM) it was 37.9% (inactive); in assay [4] (setting [7]) it was 11% (inactive); in assay [4] (setting [8]), 23% (inactive); in assay [4] (at 50.0 µM), 2.25% (inactive). Also, the growth inhibition in assay [5] (setting [7]) is -2% (inactive); in assay [5] (setting [8]), 60% (inactive); in assay [5] (at 50.0 µM), 39.2% (inactive); in assay [6] (setting [7]), 17% (inactive); in assay [6] (setting [8]), 68% (inactive); in assay [6] (at 50.0 µM), 84.2% (active).

As for `NC(Cc1c[nH]c2ccccc12)P(=O)(O)O` (configuration not stated), the growth inhibition in assay [1] (setting [7]) is -1% (inactive); in assay [1] (setting [8]), 37% (inactive); in assay [1] (at 50.0 µM), 38.1% (inactive); in assay [2] (setting [7]), 0% (inactive); in assay [2] (setting [8]), 87% (active); in assay [2] (at 50.0 µM), 13.4% (inactive). Further, the growth inhibition in assay [3] (setting [7]) is 3% (inactive); in assay [3] (setting [8]) it was 29% (inactive); in assay [3] (at 50.0 µM), -7.75% (inactive); in assay [4] (setting [7]) it was 1% (inactive); in assay [4] (setting [8]), 96% (active); in assay [4] (at 50.0 µM) it was 22.9% (inactive). The growth inhibition in assay [5] (setting [7]) was -9% (inactive); in assay [5] (setting [8]), 98% (active); in assay [5] (at 50.0 µM), -0.8% (inactive); in assay [6] (setting [7]) it was -9% (inactive); in assay [6] (setting [8]) it was 47% (inactive); in assay [6] (at 50.0 µM), 26% (inactive).

Take `[Br][Hg][CH2]COC[CH2][Hg][Br]`: the growth inhibition in assay [1] (setting [7]) is 95% (active); in assay [1] (setting [8]) it was 99% (active); in assay [1] (at 50.0 µM), 99.4% (active); in assay [2] (setting [7]) it was 98% (active); in assay [2] (setting [8]), 100% (active); in assay [2] (at 50.0 µM) it was 99.6% (active). The growth inhibition in assay [3] (setting [7]) was 98% (active); in assay [3] (setting [8]), 51% (inactive); in assay [3] (at 50.0 µM), 99.5% (active); in assay [4] (setting [7]) it was 83% (active); in assay [4] (setting [8]) it was 99% (active); in assay [4] (at 50.0 µM), 98.8% (active). For the same compound, the growth inhibition is 96% (active) in assay [5] (setting [7]); 99% (active) in assay [5] (setting [8]); 99% (active) in assay [5] (at 50.0 µM); 95% (active) in assay [6] (setting [7]); 99% (active) in assay [6] (setting [8]); 99.1% (active) in assay [6] (at 50.0 µM).

Turning to `O=C(CI)NCc1ccccc1`, the growth inhibition in assay [1] (setting [7]) is 22% (inactive); in assay [1] (setting [8]) it was 98% (active); in assay [1] (at 50.0 µM), 97.8% (active); in assay [2] (setting [7]), 29% (inactive); in assay [2] (setting [8]) it was 99% (active); in assay [2] (at 50.0 µM) it was 99.2% (active). In addition, the growth inhibition in assay [3] (setting [7]) was 41% (inactive); in assay [3] (setting [8]), 99% (active); in assay [3] (at 50.0 µM), 99% (active); in assay [4] (setting [7]), 12% (inactive); in assay [4] (setting [8]), 99% (active); in assay [4] (at 50.0 µM) it was 97.8% (active). The growth inhibition was 31% (inactive) in assay [5] (setting [7]); 99% (active) in assay [5] (setting [8]); 99% (active) in assay [5] (at 50.0 µM); 55% (inactive) in assay [6] (setting [7]); 99% (active) in assay [6] (setting [8]); 99.2% (active) in assay [6] (at 50.0 µM).

As for `COc1cccc2c1cc([N+](=O)[O-])c1c(C(=O)O)cc3c(c12)OCO3`, the growth inhibition is 35% (inactive) and 54% (inactive) in assay [1] (setting [7]); 95% (active) and 94% (active) in assay [1] (setting [8]); 87.8% (active) and 91% (active) in assay [1] (at 50.0 µM); 4% (inactive) and 39% (inactive) in assay [2] (setting [7]); 83% (active) and 93% (active) in assay [2] (setting [8]); 85.7% (active) and 91.7% (active) in assay [2] (at 50.0 µM). In addition, the growth inhibition in assay [3] (setting [7]) is 22% (inactive) and 61% (inactive); in assay [3] (setting [8]) it was 94% (active) and 95% (active); in assay [3] (at 50.0 µM), 88.3% (active) and 88.7% (active); in assay [4] (setting [7]) it was -11% (inactive) and 19% (inactive); in assay [4] (setting [8]) it was 62% (inactive) and 84% (active); in assay [4] (at 50.0 µM), 84.4% (active) and 86.8% (active). Besides, the growth inhibition in assay [5] (setting [7]) is 18% (inactive) and 49% (inactive); in assay [5] (setting [8]), 78% (active) and 93% (active); in assay [5] (at 50.0 µM), 89.8% (active) and 90.5% (active); in assay [6] (setting [7]), 25% (inactive) and 71% (active); in assay [6] (setting [8]), 90% (active) and 95% (active); in assay [6] (at 50.0 µM), 88.7% (active) and 79.7% (active).

Take `CCN(CC)CC(=O)c1ccc2c(ccc3ccccc32)c1`: the growth inhibition in assay [1] (setting [7]) was 15% (inactive); in assay [1] (setting [8]), 98% (active); in assay [1] (at 50.0 µM) it was 99.2% (active); in assay [2] (setting [7]) it was 26% (inactive); in assay [2] (setting [8]), 100% (active); in assay [2] (at 50.0 µM), 99.5% (active). Further, the growth inhibition in assay [3] (setting [7]) is 6% (inactive); in assay [3] (setting [8]), 99% (active); in assay [3] (at 50.0 µM), 99.5% (active); in assay [4] (setting [7]), -1% (inactive); in assay [4] (setting [8]), 97% (active); in assay [4] (at 50.0 µM), 99.3% (active). The growth inhibition was 8% (inactive) in assay [5] (setting [7]); 99% (active) in assay [5] (setting [8]); 99.2% (active) in assay [5] (at 50.0 µM); 43% (inactive) in assay [6] (setting [7]); 99% (active) in assay [6] (setting [8]); 99.3% (active) in assay [6] (at 50.0 µM).

`O=[N+]([O-])O.O=[N+]([O-])O.[NH-]C1CCCCC1[NH-].[Pt+2]` (configuration not stated): the growth inhibition in assay [1] (setting [7]) was 33% (inactive); in assay [1] (setting [8]), 96% (active); in assay [1] (at 50.0 µM) it was 52.1% (inactive); in assay [2] (setting [7]), 25% (inactive); in assay [2] (setting [8]), 95% (active); in assay [2] (at 50.0 µM), 90.7% (active). For the same compound, the growth inhibition in assay [3] (setting [7]) is 57% (inactive); in assay [3] (setting [8]), 100% (active); in assay [3] (at 50.0 µM), 79.5% (active); in assay [4] (setting [7]), 45% (inactive); in assay [4] (setting [8]), 97% (active); in assay [4] (at 50.0 µM), 86.4% (active). The growth inhibition was 56% (inactive) in assay [5] (setting [7]); 100% (active) in assay [5] (setting [8]); 88.9% (active) in assay [5] (at 50.0 µM); 16% (inactive) in assay [6] (setting [7]); 75% (active) in assay [6] (setting [8]); 92.3% (active) in assay [6] (at 50.0 µM).

For `CC1(C)CCC(C)(C)c2cc(Cl)c(O)cc21`, the growth inhibition in assay [1] (setting [7]) was 4% (inactive); in assay [1] (setting [8]), 1% (inactive); in assay [1] (at 50.0 µM), 97.8% (active); in assay [2] (setting [7]), 4% (inactive); in assay [2] (setting [8]), 2% (inactive); in assay [2] (at 50.0 µM), 99.2% (active). The growth inhibition in assay [3] (setting [7]) is 4% (inactive); in assay [3] (setting [8]), 2% (inactive); in assay [3] (at 50.0 µM), 52.5% (inactive); in assay [4] (setting [7]) it was 5% (inactive); in assay [4] (setting [8]), 4% (inactive); in assay [4] (at 50.0 µM) it was 96.6% (active). The growth inhibition in assay [5] (setting [7]) is 3% (inactive); in assay [5] (setting [8]), 9% (inactive); in assay [5] (at 50.0 µM), 98.8% (active); in assay [6] (setting [7]) it was -1% (inactive); in assay [6] (setting [8]), -4% (inactive); in assay [6] (at 50.0 µM), 97.2% (active).

With `Nc1nc(N)c(-c2ccc(Cl)c(Cl)c2)c(CCc2ccc(CNC(=O)c3ccc(S(=O)(=O)F)cc3)cc2)n1`, the growth inhibition is -4% (inactive) in assay [1] (setting [7]); 87% (active) in assay [1] (setting [8]); 46.7% (inactive) in assay [1] (at 50.0 µM); 3% (inactive) in assay [2] (setting [7]); 66% (inactive) in assay [2] (setting [8]); 96.5% (active) in assay [2] (at 50.0 µM). The growth inhibition in assay [3] (setting [7]) is 6% (inactive); in assay [3] (setting [8]), 98% (active); in assay [3] (at 50.0 µM), 44% (inactive); in assay [4] (setting [7]) it was -14% (inactive); in assay [4] (setting [8]) it was 88% (active); in assay [4] (at 50.0 µM) it was 74.6% (active). Also, the growth inhibition was -17% (inactive) in assay [5] (setting [7]); 54% (inactive) in assay [5] (setting [8]); 68.9% (inactive) in assay [5] (at 50.0 µM); 22% (inactive) in assay [6] (setting [7]); 96% (active) in assay [6] (setting [8]); 76.2% (active) in assay [6] (at 50.0 µM).
